“And” between values parts separate entries of the source, which are not always exact repeats. Identical values can stand only once. Screen size: about 220,000 compounds; about 2,000 (0.91%) were called active. Another 2% or so got no clear call; they are omitted. Rule as the data show it: inconclusive = inhibition above about 80% without an active follow-up result; inactive = below that; test concentration not stated here. The list is a sample of the results. Results with a measured potency or affinity are listed apart.
Assay: M. tuberculosis H37Rv growth inhibitors, H37Rv strain (AID 1626);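 also: bacteria incubated seven days before Alamar blue readout; 0% = bacteria only wells and 100% = bacteria with antibiotic wells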
Details: active compounds read high, concentration not given here

| SMILES | inhibition |
| --- | --- |
| Cc1ccc(NC(=O)C2CCCN(C(=O)c3ccc(Cl)cc3)C2)cc1C (stereo not drawn) | 2.5% (inactive) |
| CC1=NN(C(=O)c2ccco2)C(O)(c2ccccc2)C1 (stereo not drawn) | -2.5% (inactive) |
| CC(=O)c1cccc(N(CC(=O)N2CCCCC2)S(C)(=O)=O)c1 | 1.7% (inactive) |
| CCOc1cc(NC(=S)NCC2CCCO2)c(OCC)cc1NC(=O)c1ccc(F)cc1 (stereo not drawn) | 1.9% (inactive) |
| COc1ccc(-c2[nH]ncc2CNCCn2cccn2)c(F)c1 | -7% (inactive) |
| COc1ccccc1OCC(O)CNCc1ccc2c(c1)OCO2 (stereo not drawn) | -7.62% (inactive) |
| Cc1[nH]n(-c2ccccc2)c(=O)c1C=NCCc1ccccc1 | 0.59% (inactive) |
| CCCCN=Cc1c(C)[nH]n(-c2ccccc2)c1=S | -2.18% (inactive) |
| CS/C(=C\[N+](=O)[O-])Nc1ccc(F)cc1 | 3.42% (inactive) |
| O=C(CN1CCCc2ccccc21)NC(=O)NC1CCCCC1 | 6.06% (inactive) |
| O=C(NC(Nc1nc2ccccc2s1)(C(F)(F)F)C(F)(F)F)c1ccccc1 | -8.04% (inactive) |
| O=C(NC(Nc1nc2ccc([N+](=O)[O-])cc2s1)(C(F)(F)F)C(F)(F)F)c1cccnc1 | 5.87% (inactive) |
| Cc1cc2nnc(SCC(=O)NCc3cccs3)n2c(N)n1 | -5.08% (inactive) |
| COc1ccc(-c2nn(-c3ccccc3)cc2/C=N/NC(N)=S)cc1OC | 2.96% (inactive) |
| COc1ccc(-c2nn(-c3ccccc3)cc2/C=N/n2cnnc2)cc1OC | -15.3% (inactive) |
| CCCn1nnnc1NC(=O)COc1ccc(CC)cc1 | 0.65% (inactive) |
| CC(=O)N1N=C(c2cccnc2)OC1c1ccccc1Cl (stereo not drawn) | 2.68% (inactive) |
| Cc1ccc(NC(=O)COC(=O)/C=C/c2cccs2)cc1 | -0.47% (inactive) |
| CCCCC(=O)Nc1ccc(C)c(O)c1 | 2.73% (inactive) |
| COc1ccc(N/C(C)=C/C(=S)Nc2ccccc2)cc1 | 29.2% (inactive) |
| C/C(=C\C(=S)Nc1ccccc1)Nc1ccccc1 | 4.78% (inactive) |
| CCCCC(=O)Nc1cccc(NC(=O)CC)c1 | 3.01% (inactive) |
| NC(=O)c1ccc(NC(=O)COC(=O)/C=C/c2cccs2)cc1 | -2.1% (inactive) |
| CC(C)CC(=O)Nc1ccc2ccccc2c1 | 85.1% (inactive) and -4.53% (inactive) |
| O=C(CS)Nc1ccc2ccccc2c1 | -9.08% (inactive) |
| O=S(=O)(CCOc1ccccc1)c1nc2ccccc2[nH]1 | -6.66% (inactive) |

| SMILES | inhibition |
| --- | --- |
| COCCCn1c(SCC(=O)Nc2nc3ccccc3s2)nnc1-c1ccoc1C | 4.35% (inactive) |
| Cc1cc(C)c(S(=O)(=O)N2CCCCC2)c(C)c1N(C)S(=O)(=O)c1ccc(Cl)cc1 | 1.13% (inactive) |
| CCOc1nc(C)ccc1-c1noc(CC)n1 | -1.19% (inactive) |
| CCOC(=O)C1CSC(CC(=O)Nc2ccc(Cl)cc2)C(=O)N1 (stereo not drawn) | -6.13% (inactive) |
| OC1(CNCc2cn[nH]c2-c2cc3ccccc3o2)CCCCC1 | -6.25% (inactive) |
| COc1cccc(-n2c(SCc3c(C)noc3C)nnc2-c2cccc(S(=O)(=O)N(C)C)c2)c1 | 4.97% (inactive) |
| Cc1ccccc1OCc1csc(N)n1 | 3.59% (inactive) |
| CN=C(C)c1c(O)c2ccccc2oc1=O | -1.28% (inactive) |
| CC(C)N(C(=O)Cn1c(SCC(=O)Nc2nccs2)nc2ccccc21)C(C)C | 0.44% (inactive) |
| CC(=O)N1N=C(c2cccc(Br)c2)OC12CCCC2 | -8.1% (inactive) |
| CC(=O)Nc1ccc2ccccc2c1 | 12.4% (inactive) |
| Cc1nc(-c2ccc(NC(=O)CC(C)C)cc2)cs1 | 31.2% (inactive) |
| CCOC(=O)C(C(=O)OCC)C(Nc1ccccc1)c1ccccc1 (stereo not drawn) | 1.08% (inactive) |
| CC(=O)CC(=O)Nc1ccc(Nc2ccccc2)cc1 | 6.81% (inactive) |
| CCC(=O)Nc1ccc(-c2csc(C)n2)cc1 | 45.9% (inactive) |
| CCOC(=O)CS(=O)(=O)c1ccc2ccccc2c1 | -12.2% (inactive) |
| O=C(Nc1ccc(Cl)c([N+](=O)[O-])c1)ONC1=NCCCCC1 | 0.03% (inactive) |
| CCCNC(=O)NC(=O)CN1C(=O)NC(C)(c2ccc(C)cc2)C1=O (stereo not drawn) | -1.35% (inactive) |
| CC(C(N)=O)N1C(=O)C2C3C=CC(C3)C2C1=O (stereo not drawn) | -3.12% (inactive) |
| Cc1ccc(-c2cc(C(=O)NCc3cccnc3)no2)cc1 | 3.89% (inactive) |
| Cc1ccc(NC(=S)NCCc2c[nH]c3ccccc23)c(C)c1 | 4.17% (inactive) |
| Cc1nn(C)cc1/C=C/C(=O)c1cccs1 | 2.82% (inactive) |
| Cc1c(/C=C/C(=O)c2cccs2)cnn1C | -1.78% (inactive) |
| CCN(CC)C(=S)SCC(=O)Nc1ncc2c(n1)CC(C)(C)CC2=O | 1.56% (inactive) |
| CC(=O)C1=C(C)NC(SCC(N)=O)=C(C#N)C1c1ccco1 (stereo not drawn) | -4.99% (inactive) |
| CC(=O)C1=C(C)NC(SCC(=O)c2ccc(Cl)cc2)=C(C#N)C1c1ccco1 (stereo not drawn) | 50% (inactive) |

| SMILES | inhibition |
| --- | --- |
| CC(=O)C1=C(C)NC(SCC(=O)c2cc(Cl)ccc2Cl)=C(C#N)C1c1ccco1 (stereo not drawn) | 15.3% (inactive) |
| CC1=C(C(=O)Nc2ccccc2)C(c2ccco2)C(C#N)=C(SCC(=O)Nc2cccc(C)c2C)N1 (stereo not drawn) | 4.09% (inactive) |
| CC(=O)C1=C(C)NC(SCC(=O)c2ccc(Cl)cc2Cl)=C(C#N)C1c1ccco1 (stereo not drawn) | 12.4% (inactive) |
| CCOc1ccccc1NC(=O)CSC1=C(C#N)C(c2ccco2)C(C(=O)Nc2nc3ccccc3s2)=C(C)N1 (stereo not drawn) | 49.1% (inactive) |
| CC(=O)C1=C(C)NC(SCC(=O)c2ccccc2)=C(C#N)C1c1ccco1 (stereo not drawn) | 43.6% (inactive) |
| CC(=O)C1=C(C)NC(SCc2ccc(C#N)cc2)=C(C#N)C1c1ccco1 (stereo not drawn) | -1.27% (inactive) |
| CN1CCN(C(=O)c2cc3nc(-c4ccc(F)cc4)cc(C(F)(F)F)n3n2)CC1 | -1.56% (inactive) |
| CC(C)OP(=O)(OC(C)C)C(O)c1ccc(Br)cc1 (stereo not drawn) | -5.46% (inactive) |
| O=S(=O)(c1ccc(Cl)s1)N1CCC(Cc2ccccc2)CC1 | -5.95% (inactive) |
| O=C(Nc1cccc([N+](=O)[O-])c1)c1ccc(N2CCCC2=O)cc1 | 3.44% (inactive) |
| COc1cc(C(=O)NNC(=O)c2ccoc2C)cc(OC)c1OC | -3.54% (inactive) |
| COc1ccc(C)cc1NC(=O)COC(=O)C1CCN(C(=O)c2ccc(Cl)cc2)CC1 | 3.93% (inactive) |
| Cc1ccc(NC(=O)Cn2c(O)c(N=NC(=O)c3ccncc3)c3ccccc32)cc1 | -1.42% (inactive) |
| O=C(C1CCCCC1)N1CCN(C(=O)C2CCCCC2)CC1 | -1.95% (inactive) |
| CCc1c(C)c(C#N)c2[nH]c3ccccc3n2c1=S | -5.86% (inactive) |
| Cc1c(CCC(=O)O)c(=O)n2c([nH]c3ccccc32)c1C#N | -32.2% (inactive) |
| Cc1c(CCC(C)C)c(=O)n2c([nH]c3ccccc32)c1C#N | 5.47% (inactive) |
| CCc1cc(=S)n2c([nH]c3ccccc32)c1C#N | -2.47% (inactive) |
| COc1c(O)ccc2cnn(-c3ccccc3C)c(=O)c12 | -8.74% (inactive) |
| CC1CC(C)CN(CC(O)COCCOc2ccc(Br)cc2)C1 (stereo not drawn) | 0.51% (inactive) |
| CCCCN1CC[C@H]2C=CC[C@@H](C(=O)Nc3ccccc3)[C@H]2C1=O | -7.03% (inactive) |
| [O-][n+]1onc2c3ccnnc3ccc21 | 58.6% (inactive) |
| c1ccc(-c2cc3c(ccc4nonc43)nn2)cc1 | -7.6% (inactive) |
| Cn1c(-c2ccccc2)cc(=O)c2ccccc21 | 1.71% (inactive) |
| COc1ccc2c(c1)c(=O)cc(-c1ccccc1)n2C | -2.37% (inactive) |
| CCCCCC(=O)N/N=C(\C)c1ccc(N2CCCCC2)cc1 | -2.51% (inactive) |

| SMILES | inhibition |
| --- | --- |
| CCOc1ccc2cc(C3CC(c4ccco4)=NN3S(C)(=O)=O)c(=O)[nH]c2c1 (stereo not drawn) | 0.83% (inactive) |
| COc1ccccc1OCCSc1nc2ccccc2n1CCO | -6.33% (inactive) |
| O=C1CC(NCc2ccc(F)cc2)C(=O)N1c1ccccc1 (stereo not drawn) | -1.25% (inactive) |
| CCOC(=O)N1CCN(C(=O)C2CCN(S(=O)(=O)c3ccc(C)cc3)CC2)CC1 | -7.16% (inactive) |
| COc1ccccc1-n1c(SCC(=O)N2CCOCC2)nc(O)c(Cc2ccccc2)c1=O | -3.87% (inactive) |
| C[C@@H]1C=C[C@](Cc2ccccc2)(C(=O)NCC2CC2)N1C(=O)c1ccccc1 | -23% (inactive) |
| COc1ccccc1CC(=O)Nc1cc2oc3ccccc3c2cc1OC | -9.4% (inactive) |
| COc1cc2c(cc1NC(=O)c1ccc3c(c1)OCO3)oc1ccccc12 | -1.46% (inactive) |
| COc1cc2c(cc1NC(=O)COc1ccccc1OC)oc1ccccc12 | 0.28% (inactive) |
| COc1ccccc1NC(=S)NCc1ccc2c(c1)OCO2 | 7.62% (inactive) |
| O=C(CN(C(=O)Cn1nnc(-c2ccc(F)cc2)n1)C1CCCC1)NC1CCCC1 | 0.92% (inactive) |
| O=[N+]([O-])c1ccc(N2CCN(C(=S)c3cccc([N+](=O)[O-])c3)CC2)cc1 | 1.74% (inactive) |
| CCN(C1CCCCC1)S(=O)(=O)c1ccc(C(=O)O)cc1 | -11.6% (inactive) |
| CCO[C@H]1OC(C(=O)N2CCOCC2)=C[C@@H](c2ccccc2)[C@@H]1CCCO | 0.78% (inactive) |
| Cc1ccccc1OCCn1cc(C(=O)C(=O)N2CCOCC2)c2ccccc21 | 5.53% (inactive) |
| O=C(CO/N=C/c1ccccc1Cl)N1CCCc2ccccc21 | 4.05% (inactive) |
| COc1ccccc1N1CCN(C(=O)C(Sc2ccccc2)c2ccccc2)CC1 (stereo not drawn) | -2.82% (inactive) |
| CCOC(=O)c1csc(COc2ccccc2Cl)n1 | -4.66% (inactive) |
| CCC(=O)NNC(=O)c1cc(COc2cc(Cl)cc(Cl)c2)on1 | 13.9% (inactive) |
| CC(=O)c1csc(COc2ccc(Cl)cc2)n1 | -4.98% (inactive) |
| CCOC(=O)c1sc(-c2ccc(C(F)(F)F)cc2)nc1O | -1.38% (inactive) |
| CC(C)NC(=O)NNC(=O)c1cc(COc2cc(Cl)cc(Cl)c2)on1 | -6.1% (inactive) |
| Cc1nc(-c2cc(-c3nc(-c4ccc(C(F)(F)F)cc4)no3)no2)cs1 | 7.08% (inactive) |
| CCOC(=O)c1csc(NC(=O)COc2ccc(Cl)cc2Cl)n1 | -7.94% (inactive) |
| Cc1onc(C(=O)NN)c1-c1csc(COc2ccc(Cl)cc2)n1 | -10.6% (inactive) |

Reference: PubChem BioAssay AID1626 (SRMLSC, 2009)
